Assay [1] concerns the target Aryl hydrocarbon receptor (Homo sapiens) (UniProt P35869). The assay is described as follows: qHTS assay to identify small molecule that activate the aryl hydrocarbon receptor (AhR) signaling pathway (AID 743085). Further: nearly all actives have a fitted effect of over 15% in size. Further: potency means the concentration at half of the fitted maximal effect.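 On activation: HG2L7.5c1 human HepG2 liver cells with stably integrated DRE-driven firefly reporter; series mostly up to about 70 µM.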 Summed up:
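Measured in HG2L7.5c1 cells: CellTiter-Fluor signal (30 min incubation, 37C) for viability, then luciferase luminescence (30 min, room temperature). Compound contact time was 24 h at 37C, following a 5 h pre-incubation.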

Assay [2] is described as follows: qHTS assay to identify small molecule that activate the aryl hydrocarbon receptor (AhR) signaling pathway - cell viability counter screen (AID 743086). Further: nearly all actives have a fitted effect of over 45% in size. Further: potency means the concentration at half of the fitted maximal effect. In short, it runs like this:
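HepG2-AhR-luc (HG2L7.5c1) cells, 4000/well, treated 24 h at 37 C with compound; viability measured as CellTiter-Fluor fluorescence after 30 min in the same wells as the luciferase read.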

A short description of assay [3]: qHTS assay to identify small molecule antagonists of the peroxisome proliferator-activated receptor gamma (PPARg) signaling pathway - cell viability counter screen (AID 743194). Further: nearly all actives have a fitted effect of over 55% in size. Summed up:
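Cytotoxicity counter screen in PPARg-bla HEK293H cells, same wells as reporter assay. Compounds plus 50 nM rosiglitazone (final) for 17 h at 37 C, then viability read by CellTiter-Glo luminescence.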
A general note: In qHTS, concentration-response curves come from the screen itself.

A short description of assay [4]: qHTS assay for small molecule agonists of the antioxidant response element (ARE) signaling pathway (AID 743202; active means well fitted activation curve with a large enough effect in the signal ratio in the repeat runs, not every such curve was filed as active; the % refers to the signal ratio; further: potency means the concentration at half of the fitted maximal effect). Summed up:
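HepG2 ARE-bla reporter line, 2,000 cells/well; 5 h preincubation 37 C/5% CO2; compound (DMSO) 16 h 37 C; B/G FRET substrate 2 h RT; fluorescence intensity.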

Assay [5] is described as follows: qHTS assay for small molecule agonists of the antioxidant response element (ARE) signaling pathway - cell viability counter screen (AID 743203; calls by dose curve; further: nearly all actives have a fitted effect of over 55% in size; further: potency means the concentration at half of the fitted maximal effect). Summed up: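 Viability counter screen: stably transfected ARE-bla HepG2 line, 16 hrs compound exposure at 37C/5% CO2, ATP-based CellTiter-Glo luminescence measured in the reporter wells.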
The nature of assay [6]: qHTS assay for small molecule activators of the heat shock response signaling pathway - cell viability counter screen (AID 743209). Further: nearly all actives have a fitted effect of over 50% in size. Further: potency means the concentration at half of the fitted maximal effect. Summed up:
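Viability of HSE-bla HeLa cells is measured with CellTiter-Glo in the wells already used for the reporter read. Compound exposure lasts 5 h at 37 C, and luminescence is read after 30 min at room temperature.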

A short description of assay [7]: qHTS assay for small molecule activators of the heat shock response signaling pathway (AID 743210; active means well fitted activation curve with a large enough effect in the signal ratio in the repeat runs, with a control signal flat, not every such curve was filed as active; the % refers to the signal ratio; further: potency means the concentration at half of the fitted maximal effect;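 on activation: HeLa cells with beta-lactamase reporter driven by heat shock elements; series mostly up to about 63 µM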). Summed up:
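Beta-lactamase reporter read-out: FRET substrate fluorescence after 2.5 h at RT, following 5 h compound treatment at 37 C of HeLa cells carrying HSE-driven bla reporter; quantitative HTS format.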

A short description of assay [8]: qHTS assay to identify small molecule agonists of the peroxisome proliferator-activated receptor delta (PPARd) signaling pathway - cell viability counter screen (AID 743211). Further: nearly all actives have a fitted effect of over 55% in size. In short, it runs like this:
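Following 5 h plating at 37 C and 5% CO2, PPARd UAS-bla HEK293H cells took up test compounds for 17 h. Viability was quantified by luminescence 30 min after CellTiter-Glo addition at room temperature.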

Assay [9] concerns the target Peroxisome proliferator-activated receptor gamma (Homo sapiens) (UniProt P37231). The assay is described as follows: qHTS assay to identify small molecule antagonists of the peroxisome proliferator-activated receptor gamma (PPARg) signaling pathway (AID 743191; calls by dose curve; further: nearly all actives have a fitted effect of over 30% in size; further: potency means the concentration at half of the fitted maximal effect). Summed up:
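GeneBLAzer PPARg UAS-bla HEK293H cells, 5 h post-plating, exposed to compounds 17 h at 37C. LiveBLAzer B/G FRET substrate added for 1 h at room temperature; beta-lactamase reporter read by fluorescence intensity.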

Assay [10] shares this target. In words: qHTS assay to identify small molecule agonists of the peroxisome proliferator-activated receptor gamma (PPARg) signaling pathway (AID 743094; active means well fitted activation curve with a large enough effect in the signal ratio in the repeat runs, not every such curve was filed as active; the % refers to the signal ratio). Summed up: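 Reporter activation was scored by fluorescence of cleaved LiveBLAzer B/G substrate (1 h, room temperature) in PPARg-bla HEK293H cells previously treated 17 h at 37C with DMSO-dissolved compounds.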

Records with an inconclusive call do not appear. Calls of active or inactive are those of the source. Unless noted, the call rests on the fitted dose curve; in most records, active means well fitted curve in the direction sought with a large enough effect in the repeat runs; inconclusive means weak or mixed curves; inactive means no such curve, though single readings can be large; an effect the other way counts as inactive or inconclusive.

Aryl hydrocarbon receptor (Homo sapiens), sequence (P35869 whole entry, looked up): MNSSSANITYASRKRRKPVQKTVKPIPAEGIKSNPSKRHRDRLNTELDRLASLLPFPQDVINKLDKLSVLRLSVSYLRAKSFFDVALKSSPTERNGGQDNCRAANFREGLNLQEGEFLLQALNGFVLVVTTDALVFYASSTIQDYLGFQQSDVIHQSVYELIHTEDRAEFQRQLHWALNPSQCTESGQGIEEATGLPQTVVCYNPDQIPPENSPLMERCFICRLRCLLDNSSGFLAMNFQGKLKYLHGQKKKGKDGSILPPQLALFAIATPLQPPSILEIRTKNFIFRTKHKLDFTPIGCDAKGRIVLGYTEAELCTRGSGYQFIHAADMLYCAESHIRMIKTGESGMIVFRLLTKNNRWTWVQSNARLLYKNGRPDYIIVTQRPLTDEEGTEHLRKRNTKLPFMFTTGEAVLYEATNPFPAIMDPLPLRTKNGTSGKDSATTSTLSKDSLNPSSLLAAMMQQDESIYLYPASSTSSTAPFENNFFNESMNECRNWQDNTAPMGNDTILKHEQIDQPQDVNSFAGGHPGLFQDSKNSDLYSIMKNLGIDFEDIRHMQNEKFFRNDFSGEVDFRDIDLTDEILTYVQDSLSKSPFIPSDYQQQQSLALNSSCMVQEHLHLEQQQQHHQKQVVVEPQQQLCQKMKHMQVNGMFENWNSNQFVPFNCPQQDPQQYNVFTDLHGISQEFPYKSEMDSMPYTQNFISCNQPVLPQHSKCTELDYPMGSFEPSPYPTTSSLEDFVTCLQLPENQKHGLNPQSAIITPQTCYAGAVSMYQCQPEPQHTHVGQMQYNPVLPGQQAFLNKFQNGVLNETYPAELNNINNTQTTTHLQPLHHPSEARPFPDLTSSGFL
Peroxisome proliferator-activated receptor gamma (Homo sapiens), sequence (P37231 whole entry, looked up): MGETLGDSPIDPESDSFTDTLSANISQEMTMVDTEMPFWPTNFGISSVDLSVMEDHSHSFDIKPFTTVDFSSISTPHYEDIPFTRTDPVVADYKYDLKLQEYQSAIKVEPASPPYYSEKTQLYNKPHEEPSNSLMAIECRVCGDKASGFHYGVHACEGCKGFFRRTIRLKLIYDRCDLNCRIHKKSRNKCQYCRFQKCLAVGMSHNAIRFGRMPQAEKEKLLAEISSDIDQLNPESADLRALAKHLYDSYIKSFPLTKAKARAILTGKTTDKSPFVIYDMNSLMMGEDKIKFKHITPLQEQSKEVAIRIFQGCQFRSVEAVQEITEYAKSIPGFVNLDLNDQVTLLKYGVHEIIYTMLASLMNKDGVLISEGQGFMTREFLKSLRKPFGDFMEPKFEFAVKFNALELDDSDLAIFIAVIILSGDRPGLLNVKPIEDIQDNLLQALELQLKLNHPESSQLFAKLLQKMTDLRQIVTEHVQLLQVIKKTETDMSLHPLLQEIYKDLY

As for `C/C=C(\C)C(=O)OCCC(C)CCC=C(C)C` (configuration not stated), the Potency result in assay [1], in [2], in assay [3], in assay [4], in assay [5] and in assay [6] was “inactive” in each case. The Potency result in assay [7] and in assay [8] was “inactive” in each case.
For the compound `COCc1c(C(C)C)nc(C(C)C)c(/C=C/[C@@H](O)C[C@@H](O)CC(=O)O)c1-c1ccc(F)cc1`, the Potency result in [1], in [2], in assay [3], in assay [5], in assay [6] and in [7] was “inactive” in each case.
Regarding `CCCCN(CCCC)C(=S)SSC(=S)N(CCCC)CCCC`, the Potency result in assay [1], in assay [2], in assay [3], in [5], in assay [6] and in [8] was “inactive” each time. The Potency in [9] was 24.3 µM (active); in assay [7] it was 1.37 µM (active).
In the case of `CCNC(=O)N1CCN(CCCC(c2ccc(F)cc2)c2ccc(F)cc2)CC1`, the Potency entry in [1], in assay [3], in assay [5], in assay [6] and in [7] was “inactive” throughout. In addition, in assay [2], the Potency is 13.3 µM (active).
Regarding `C[C@]12CCC(=O)C=C1C=C[C@@H]1[C@@H]2CC[C@@]2(C)[C@H]1CC[C@@]21CCC(=O)O1`, the Potency entry in [1], in [2], in assay [3], in assay [5], in assay [6] and in assay [7] was “inactive” throughout. For the same compound, the Potency entry in assay [8] was “inactive”. The Potency in assay [4] was 11.9 µM (active).
For the compound `CCCCCCCCCCCC(=O)[O][Sn]([CH2]CCC)([CH2]CCC)[O]C(=O)CCCCCCCCCCC`, the Potency entry in assay [1], in [2], in [10] and in assay [8] was “inactive” throughout. The Potency in assay [4] is 2.11 µM (active).
With `CCCCC/C(=C\c1ccccc1)CO`, the Potency entry in assay [1], in [2], in assay [10], in assay [4], in assay [5] and in [6] was “inactive” in each case. The Potency entry in assay [7] and in assay [8] was “inactive” in each case.
Consider `CC(C)(C)C(=O)C(Oc1ccc(Cl)cc1)n1ccnc1` (configuration not stated), for which, in [1], the Potency is 23.7 µM (active). In addition, the Potency entry in assay [2], in assay [3], in assay [4], in assay [5] and in assay [6] was “inactive” each time.
For `Cc1cc(O)c2c(O)c3c(O)cccc3cc2c1`, the Potency in assay [1] was 2.66 µM (active); in assay [4] it was 11.9 µM (active). Also, the Potency result in [2], in assay [3], in assay [5], in assay [6], in [7] and in [8] was “inactive” in each case.
Regarding `C[C@@H]1C[C@H]2[C@@H]3CCC4=CC(=O)C=C[C@]4(C)[C@@]3(F)[C@@H](O)C[C@]2(C)[C@@]1(O)C(=O)CO`, the Potency entry in assay [1], in assay [2], in assay [3], in [4], in [5] and in [6] was “inactive” each time. Besides, the Potency entry in [7] and in assay [8] was “inactive” throughout.
As to `Cc1cc(OI)c(C(C)C)cc1-c1cc(C(C)C)c(OI)cc1C`, the Potency result in [1], in assay [2], in [3], in assay [4], in assay [5] and in [6] was “inactive” each time. Moreover, the Potency result in assay [8] was “inactive”.
For the compound `CCCCC1C(=O)N(c2ccccc2)N(c2ccc(O)cc2)C1=O` (configuration not stated), the Potency result in [1], in assay [2], in assay [3] and in assay [5] was “inactive” throughout. Further, in assay [4], the Potency is 29.8 µM (active).
Consider `Cc1nccn1-c1ccc(Sc2cccc(C3(C(N)=O)CCOCC3)c2)cc1`, for which the Potency result in assay [1], in assay [2], in [9], in assay [5], in assay [6] and in [7] was “inactive” each time.
Turning to `Cc1oc(C)c(C(=O)Nc2ccccc2)c1C`, the Potency is 24.3 µM (active) in assay [1] and 24.5 µM (active) in assay [9]. Also, the Potency result in assay [2], in assay [3], in [5], in [6], in [7] and in assay [8] was “inactive” each time.
For the compound `CCCCCCCCCCCC[N+](C)(C)CC(=O)[O-]`, the Potency result in [1], in assay [2], in assay [10], in assay [3], in assay [6] and in assay [7] was “inactive” in each case.
Turning to `NC(=O)Nc1ccc(Cl)cc1`, the Potency entry in assay [1], in assay [2], in assay [10], in assay [4], in assay [5] and in [6] was “inactive” in each case. Moreover, the Potency result in assay [7] and in assay [8] was “inactive” in each case.
As for `O=C(N/N=C/c1ccc([N+](=O)[O-])o1)c1ccc(O)cc1`, the Potency result in assay [1], in [10], in assay [6] and in assay [7] was “inactive” in each case. Moreover, the figures for the Potency in [2] and in assay [5] were 11.4 µM (active) and 23.7 µM (active), respectively.
Turning to `CC1CC(=O)NN=C1c1ccc(NCC(C)(C)NCC(O)COc2cc(Cl)ccc2C#N)cc1` (configuration not stated), the Potency in assay [1] is 6.68 µM (active). Further, the Potency result in assay [2], in assay [3], in assay [4], in [5], in assay [6] and in assay [7] was “inactive” in each case. Further, the Potency entry in [8] was “inactive”.
`CC1C2CC(CC2C2CCCC(O)C2)C1(C)C` (configuration not stated): the Potency result in [1], in assay [2] and in [3] was “inactive” throughout. The Potency is 61.1 µM (active) in [5] and 49 µM (active) in assay [6].
For the compound `CCn1nc(C)c2c1C(=O)NCC(c1ccc(O)cc1)=N2`, the Potency in assay [1] is 24.3 µM (active). The Potency result in [2], in [10], in assay [5], in assay [6], in assay [7] and in [8] was “inactive” throughout.

Source of the values: PubChem BioAssay (Tox21).
